MMP13 inh = blocks human MMP13 activity; P45452; inhibition, % at 4 µM; hit rate 0.07% among 65,000; MMP-13 fTHP FRET cleavage, Mca fluorescence; AID 570;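 active = inhibition above the mean of compound-free control plate wells plus 3 SD, cut at about 14% in these data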
ERb coact inh = ER-beta (human) coactivator binding inhibition. TR-FRET ER-beta LBD / SRC1-Cy5 peptide binding; receptor agonist-loaded with 1 µM estradiol. inhibition, % at 25.6 µM. Q92731. hit rate 1.3% among 86,000;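 active = compounds whose percent inhibition of the receptor-coactivator binding signal exceeds about 50% in the single-dose screen, limit read from the data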
Smad3 FoxH1 inh = Smad3 (human) transcription factor binding inhibition | AID 630 | hit rate 0.29% among 88,000 | P84022 | TR-FRET Smad3/Dy647-FoxH1 peptide binding, europium anti-His | inhibition, % at 25 µM;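 active = compounds that reduce the energy-transfer binding signal between the protein and its labelled peptide by more than half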
Target sequence (P84022 whole entry, looked up): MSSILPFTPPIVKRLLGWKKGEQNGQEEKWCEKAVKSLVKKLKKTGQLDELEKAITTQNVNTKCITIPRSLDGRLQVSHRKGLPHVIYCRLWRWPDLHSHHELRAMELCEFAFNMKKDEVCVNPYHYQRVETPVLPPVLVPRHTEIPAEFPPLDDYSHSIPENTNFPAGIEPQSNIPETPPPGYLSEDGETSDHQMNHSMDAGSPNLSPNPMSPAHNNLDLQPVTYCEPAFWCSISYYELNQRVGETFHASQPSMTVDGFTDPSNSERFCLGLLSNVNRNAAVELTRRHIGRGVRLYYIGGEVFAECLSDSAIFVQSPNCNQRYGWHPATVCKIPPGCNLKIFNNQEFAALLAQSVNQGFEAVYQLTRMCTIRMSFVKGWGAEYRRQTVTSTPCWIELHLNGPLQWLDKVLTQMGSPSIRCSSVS
ERa coact inh = ER-alpha (human) coactivator binding inhibition. TR-FRET ER-alpha LBD / SRC-1 peptide, estradiol-bound. AID 629. hit rate 1.7% among 86,000. P03372. inhibition, % at 25.6 µM; in the data active = inhibition above about 50%
ERa coact pot = ER-alpha (human) coactivator binding potentiation; hit rate 1.3% among 86,000; TR-FRET ERalpha-LBD/SRC-Cy5 coactivator binding, 2 h; 100 = basal binding, no effect; coactivator binding (% of control), % at 25.6 µM; in the data active = activity above about 200%;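 note: binding measured in presence of low estradiol as agonist stimulus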
MT1-MMP txn act = MT1-MMP promoter transcription activation | hit rate 0.16% among 86,000 | AID 750 | HT1080 MT1-MMP promoter luciferase reporter, luminescence, overnight; active compounds read high | activation factor at 10 µM;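 active = activation factor of at least 2 for MT1-MMP transcription at 10 µM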
Numbers stand for hits; n = inactive; x = not tested or not shown; [ ] = dose if it differs, or a comment. Shown are actives, neighbours in structure and some others; about 3.5% of the full set was active somewhere.

SMILES	MMP13 inh	ERb coact inh	Smad3 FoxH1 inh	ERa coact inh	ERa coact pot	MT1-MMP txn act
COCCCNC(=O)Cn1cc2c(n1)CCC(C)C2 (centres undefined)	n	n	n	n	205	n
N#Cc1nc(COc2ccccc2Cl)oc1N1CCCCCC1	n	n	n	n	n	n
O=C(CCCn1c(=S)[nH]c2ccccc2c1=O)N1CCN(c2cccc(Cl)c2)CC1	x	54[fluorescence artefact?]	n	92	n	n
CCOC(=O)c1c(C)oc2c1c(C=NC1CCS(=O)(=O)C1)c(O)c1ccccc12 (centres undefined)	n	n	n	70	n	n
COc1ccc(N2CCN(Cc3cc(=O)oc4cc(-c5ccccc5)c(O)cc34)CC2)cc1	n	n	n	64[fluorescence artefact?]	n	n
Cc1cc(=O)[nH]c(Cc2ccc(OC(C)C)cc2)n1	n	n	n	n	n	n
CCOc1cc2[nH]c(=S)n(CCN3CCC(C)CC3)c(=O)c2cc1OCC	x	n	n	n	n	n
O=C(Nc1nc2c(ccc3ccccc32)s1)c1ccco1	n	x	x	x	x	2.3
COc1ccccc1-n1c(SCC(=O)NC2CCCCC2)nc2c(c1=O)SCC2	n	n	n	n	697	n
COc1cccc(-c2cc(C(=O)Nc3cc(C)nn3-c3ccccc3)no2)c1	x	n	n	n	455.5	x
O=C(O)CCCC(=O)Nc1cccc2cccnc12	n	x	x	x	x	n
CN1CCc2c(sc3c2c(=O)n(-c2ccccc2)c2nnc(SCc4ccc(Cl)cc4)n32)C1	n	n	n	n	314	n
COCCNC(=O)C1CC(=O)N(C2CCCCC2)C1 (centres undefined)	n	n	n	n	n	n
O=C(Nc1nnc(C23CC4CC(CC(C4)C2)C3)s1)c1ccco1	n	n	n	n	n	2
Cc1ccc(S(=O)(=O)c2cc3c(=O)n4cccc(C)c4nc3n(CC3CCCO3)c2=N)cc1 (centres undefined)	n	n	n	n	290	n
N=c1c(C(=O)NCc2ccc3c(c2)OCO3)cc2c(=O)n3ccccc3nc2n1Cc1cccnc1	n	57	n	92[fluorescence artefact?]	n	n
CCc1cccc(NC(=O)C2CCCC2)c1	n	n	n	n	n	n
COc1ccc(OCC(=O)N2CCN(C(=O)c3ccccc3)CC2)cc1	n	n	n	n	492[fluorescence artefact?]	n
CC(C)NC(=O)CSc1nc(-c2cccs2)cc(-c2ccccc2)c1C#N	x	n	n	n	255	n
Cc1ccc(-c2nn3c(C)nnc3s2)cc1NC(=O)CSc1ccc(Cl)cc1	n	n	n	n	n	n
Cc1cc(C(=O)OCC(=O)NC2CCCCC2)c(C)o1	x	n	n	n	n	n
CCOC(=O)c1sc2nc(CSc3nc4ccccc4n3CC)[nH]c(=O)c2c1C	n	n	n	54[fluorescence artefact?]	n	n
Cc1ccc2nc(NC(=O)c3ccco3)sc2c1	x	n	n	n	n	x
Cc1csc2nc(CSc3ccc(Cl)cc3)cn12	n	n	n	n	n	n
Cc1ccc(C(=O)Nc2nc3ccccc3c(=O)s2)cc1	n	60	n	n	n	n
SMILES	MMP13 inh	ERb coact inh	Smad3 FoxH1 inh	ERa coact inh	ERa coact pot	MT1-MMP txn act
O=C(O)c1cc2nc(-c3ccc(F)cc3)cc(C(F)(F)F)n2n1	n	n	n	n	n	n
N#Cc1c(-c2ccco2)cc(C2CC2)nc1SCC(=O)c1ccccc1	n	n	n	n	n	n
Cc1ccc2c(c1)c(=O)c1c3n2CCN(C(=O)CCl)C3CC1 (centres undefined)	x	72	n	83[fluorescence artefact?]	n	n
O=C(O)CCn1cnc2c(=S)nc[nH]c21	x	x	52.6	x	x	x
CCC1(C)NC(=O)N(CC(=O)Nc2sc3c(c2C(N)=O)CCC3)C1=O (centres undefined)	n	83[fluorescence artefact?]	n	76	n	n
c1ccc(-n2c(-c3ccncc3)nnc2-c2cccs2)cc1	n	n	n	n	n	n
Oc1ccccc1-c1cc(C(F)(F)C(F)F)[nH]n1	n	x	x	x	x	n
Cc1ccc(C)c(C(=O)CSc2n[nH]c(-c3ccncc3)n2)c1	n	x	x	x	x	n
CCOC(=O)c1nn(-c2ccc(OC)cc2)c(=O)c2c(NC(=O)c3ccco3)scc12	n	n	n	n	n	n
CCOC(=O)c1cc2sccc2n1CC(=O)Nc1ccc2c(c1)OCCO2	n	n	n	n	n	n
CC(NS(=O)(=O)c1ccc(OCC(=O)N2CCOCC2)c(Cl)c1)c1ccccc1 (centres undefined)	n	n	n	n	n	n
Cc1ccccc1-n1c(SCC(=O)N2CCOCC2)nc(O)cc1=O	n	n	n	n	n	n
Cc1ccc(NC(=O)c2cc(S(=O)(=O)N3CCOCC3)ccc2F)c(C)c1	n	n	n	n	n	n
CCOC(=O)Cn1c2ccccc2c2nc3ccccc3nc21	n	n	n	n	n	n
NC1=NC(c2ccc(Cl)cc2)n2c(nc3ccccc32)N1 (centres undefined)	n	n	n	n	n	n
C=CCn1c(COc2cccc(C)c2)nnc1SCC(=O)NC(=O)NCc1ccco1	n	n	n	61	n	n
CCN(CC(=O)NC1CCCCCC1)S(=O)(=O)c1ccccc1	n	n	n	n	n	n
C=CCSc1nc2ccccc2c(=O)n1Cc1ccco1	x	x	n	x	x	x
CCOC(=O)c1oc2ccccc2c1CN1CCN(c2ccccc2)CC1	n	n	n	n	n	n
COc1cc(C(=O)Nc2cnc(NC(=O)C(C)C)cc2C)cc(OC)c1OC	n	52	n	n	n	n
CCN1CCN(C(=O)C2(NC(=O)Nc3ccccc3Cl)CCCCC2)CC1	x	n	n	n	n	n
Cc1cc(-c2csc(N)n2)c(C)n1C	x	83[fluorescence artefact?]	n	71[fluorescence artefact?]	n	n
COc1nnc(-c2ccc(C)c(S(=O)(=O)NCCO)c2)c2ccccc12	n	63.8[fluorescence artefact?]	n	57.7	n	n
Cc1cc(C(=O)OCC(=O)N2c3ccccc3CC2C)c(C)o1 (centres undefined)	n	n	n	n	n	n
Cc1ccc(C)n1-c1ccc(C(=O)O)cc1	x	n	n	54[fluorescence artefact?]	n	n
SMILES	MMP13 inh	ERb coact inh	Smad3 FoxH1 inh	ERa coact inh	ERa coact pot	MT1-MMP txn act
CCOC(=O)c1cnc2cc(-c3ccc(C)cc3)nn2c1-c1ccccc1	x	n	n	n	247.0[fluorescence artefact?]	n
Cc1cc(NCCCN2CCOCC2)n2ncc(-c3ccccc3)c2n1	n	n	n	n	n	n
Cn1c(NCCN2CCCCC2)cc(=O)n(C)c1=O	n	n	n	n	n	n
COC(=O)c1sc(NC(C)=O)c(C(=O)OC)c1C	n	n	n	n	n	n
Cc1cc(O)ccc1C1(c2ccc(O)cc2C)OC(=O)c2ccccc21	x	n	n	n	n	n
COc1ccc(CN2C(=O)C(O)(CC(=O)c3ccc4c(c3)OCO4)c3ccccc32)cc1OC (centres undefined)	x	n	75.1	n	n	x
COc1ccc(Cn2c(=O)[nH]c3cc(C(=O)NCc4ccc5c(c4)OCO5)ccc3c2=O)cc1	n	n	n	51	n	n
COC(=O)c1oc2ccc(Br)cc2c1NC(=O)CCCN1C(=O)c2ccccc2C1=O	n	n	n	52	n	n
O=C(COc1ccccc1)N1CCN(c2nnc(-c3ccccc3)c3ccccc23)CC1	n	n	n	n	n	n

Screens from PubChem.
